Screens: PubChem, University of Pittsburgh Molecular Library Screening Center
HIV RNase H inh-1: HIV-1 RT RNase H inhibitors, primary screen, biochemical, fluorescence | inhibition, % at 10 µM | AID 565, 2006 | RT-RNase H RNA/DNA duplex cleavage | hit rate 1.9% among 65,000; in the data active = inhibition above about 50%
HIV RNase H inh-2: HIV-1 RT RNase H inhibitors, retest, confirmation, biochemical; inhibition, % at 10 µM; hit rate 39% among 1,000; shares compounds with HIV RNase H inh-1; Recombinant RT RNase H, fluorescent RNA/DNA duplex cleavage; in the data active = inhibition above about 48%
Numbers without * were called inactive; ? = inconclusive. The sample as a whole holds a higher share of hits than the screen did.

SMILES	HIV RNase H inh-1	others
CCCCNC(=O)Oc1cccc(N2CCCC2=O)c1	-0.6
COc1cc(C(c2sc3nc(C)nn3c2O)N2CCc3ccccc3C2)cc(OC)c1OC (stereo not given)	23.9
O=C(NCC1CCCO1)c1sc(=S)n2c1[nH]c(=O)c1ccc(C(=O)N3CCCCC3)cc12 (stereo not given)	-0.7
Cc1ccccc1NC(=O)c1c(O)c2cccc3c2n(c1=O)CC3	52.5*	HIV RNase H inh-2=97.3*
O=c1[nH]nc(Sc2ncnc3sccc23)n1CCc1ccccc1	10.6
Cc1cc2nn(-c3ccccc3)nc2cc1NC(=O)c1cccs1	-5.9
CCOC(=O)N1CCN(S(=O)(=O)Cc2ccccc2)CC1	-2.4
CCCn1c(SCC(=O)NC)nnc1C(C)C	-9.0
CCOC(=O)N1CCN(C(=O)Nc2ccc3nc(C)c(C)nc3c2)CC1	-2.4
Cc1cc(NC(=O)C2CCCN(S(=O)(=O)c3cnc[nH]3)C2)ccc1Br (stereo not given)	16.1
Cc1cccc(CSC2=NCCN2C(=O)c2ccco2)c1	-21.4
CC1=C(C)NC(=S)SC1	55.1*	HIV RNase H inh-2=5.1
COc1ccccc1NC(=O)CSc1nnc(COc2ccc(Cl)cc2)n1Cc1ccco1	-9.1
CCOC(=O)Cc1csc(NC(=O)c2cccc(N3C(=O)CCC3=O)c2)n1	-16.8
CCOCCCNC(=O)C1CCCN1C(=O)NC1CCCCC1 (stereo not given)	-5.4
O=C(Nc1cccc(-c2nnc(-c3ccccc3)o2)c1)c1ccc(Br)o1	25.4
Cc1ccc(P(=Nc2ccccc2)(N2CCOCC2)N2CCOCC2)o1	-1.1
Cc1cc(C)n2nc(S(=O)(=O)NC3CCCCC3)nc2n1	-4.1
CCC(C)NCC(=O)Nc1ccc(-c2nc3cc(NC(=O)CNC(C)CC)ccc3o2)cc1 (stereo not given)	9.4
CCCn1c(=O)c(C(=O)Nc2cnccn2)c(O)c2ccccc21	-4.9
O=C(Nc1ncc2c(n1)CC(c1ccco1)CC2=O)c1ccccc1 (stereo not given)	-2.4
COc1ccc(Cl)cc1NC(=O)C1CSC(c2ccncc2)=N1 (stereo not given)	-25.4
CC1CCc2sc3c(c2C1)c1ncnn1c(=O)n3CC(=O)c1ccc(Br)cc1 (stereo not given)	5.8
CCOc1cc(C(=O)CSc2nnc(CNc3ccc(Cl)cc3)o2)ccc1NC(=O)CC	67.0*	HIV RNase H inh-2=13.9
N#CC1=C(N)SC(N)=C(C#N)C1c1c(Cl)cccc1Cl	-12.1
SMILES	HIV RNase H inh-1	others
COc1cccc2cc(C(=O)n3ccc(C)n3)c(=O)oc12	-2.5
Oc1ccc(-c2nc(-c3ccc(O)c(O)c3)cs2)cc1	100.4*	HIV RNase H inh-2=82.6*
Cc1ccc(NC(=O)NC(=O)CN2C(=O)NC3(CCc4ccccc43)C2=O)c(C)c1 (stereo not given)	1.9
Cc1cc(C)n2nc(NCc3cccc(Br)c3)nc2n1	-23.1
Cc1ccc2[nH]c3c(c2c1)CN(C(=O)CN1CCN(c2ccccc2F)CC1)CC3	10.3
CCN(CC)C(=O)c1sc2nc(-c3cccs3)cc(-c3cccs3)c2c1N	52.1*
COc1cccc(-c2nnc(SCC(=O)Nc3ccc(S(N)(=O)=O)cc3)n2C)c1	-7.1
CCCCOC(=O)CCc1c(C)[nH]c(=O)c(C#N)c1C	-1.6
CCC(C)NC(=O)CSc1nc2ccccc2c(=O)n1CCCC(=O)NCC1CCCO1 (stereo not given)	-4.2
Cc1ccc(C2CC(=O)N3CN(c4ccc(Br)cc4)CSC3=C2C#N)o1 (stereo not given)	40.5
O=P(O)(CCCCP(=O)(O)CCc1ccccc1)CCc1ccccc1	2.5
Cc1cccc(C)c1NC(=O)CSCC(=O)O	-3.7
COc1ccc(OC)c(C2CC(=O)NC(SC)=C2C#N)c1 (stereo not given)	-38.4
CCOC(=O)N1CCN(C(=O)CC(C(=O)N2CCc3ccccc32)n2ccnc2)CC1 (stereo not given)	-4.5
C=CCn1c(=S)[nH]c2ccccc2c1=O	-27.2
Clc1ccccc1CSc1ncccn1	-137.0
O=C(CCCn1c(SCC(=O)c2ccc(O)c(O)c2)nc2ccccc2c1=O)NCC1CCCO1 (stereo not given)	94.8*	HIV RNase H inh-2=71.4*
CC1=C(C(=O)OCC(C)C)C(c2ccc(F)cc2)NC(=O)N1 (stereo not given)	-21.3
Cc1csc(SCCn2c(N3CCN(c4ccccc4)CC3)nc3c2c(=O)[nH]c(=O)n3C)n1	-5.2
COc1ccccc1OCCn1c(C(C)O)nc2ccccc21 (stereo not given)	64.9*	HIV RNase H inh-2=41.6
Cc1c(NS(=O)(=O)c2ccccc2)cc(Cl)c(O)c1C	74.0*	HIV RNase H inh-2=33.2
COc1ccc(NCc2cc3cc(OC)ccc3[nH]c2=O)cc1	55.9*	HIV RNase H inh-2=1.0
COC(=O)CSc1nnc(-c2ccccc2OC)o1	-3.6
Cc1cc(/C=N/n2cnnc2)c(C)n1-c1cccc(Cl)c1	-85.1
ON=Cc1cccn1-c1ccccc1	-24.5
SMILES	HIV RNase H inh-1	others
COc1cccc(-c2nnc3sc(-c4ccccc4)nn23)c1	-16.7
CCOC(=O)Cc1csc(NC(=O)C2CCCN(S(=O)(=O)c3cnc[nH]3)C2)n1 (stereo not given)	-0.8
Cc1cccc(C)c1NC(=O)CSCC(=O)c1ccc(O)c(O)c1	87.5*	HIV RNase H inh-2=61.5*
CN1CCN(S(=O)(=O)c2ccc(Cc3ccc(S(=O)(=O)N4CCN(C)CC4)cc3)cc2)CC1	-17.6
N#CC1=C(N)SC(N)=C(C#N)C1C1CC=CCC1 (stereo not given)	1.9
CCOC(=O)N1CCC(NC(=O)c2cc(C)c3c(C)nn(-c4ccccc4)c3n2)CC1	15.3
CCSc1ccccc1C(=O)Nc1cc(C)on1	-3.6
c1csc(Cc2nc(-c3ccc(-n4cccc4)cc3)no2)c1	-31.3
CCc1ccccc1N1CSC2=C(C#N)C(c3cc(OC)c(OC)cc3OC)CC(=O)N2C1 (stereo not given)	78.6*	HIV RNase H inh-2=63.4*
CCN1CCCC1CNC(=O)C1CCN(Cc2nc(-c3cccc(Br)c3)oc2C)CC1 (stereo not given)	-5.5
c1cncc(-c2nnc(C3CCCCC3)o2)c1	-3.1
O=C(CSc1nnc(-c2ccccc2Br)o1)N1CCN(C(=O)c2ccco2)CC1	1.7
CCOC(=O)c1ccccc1NC(=O)CSc1nnnn1C1CCCCC1	-14.8
O=C(CSc1nc2ccccc2o1)NCCOc1ccccc1	-37.1
O=C(Oc1ccc(-c2cnc3ccccc3n2)cc1)c1ccco1	72.6*	HIV RNase H inh-2=?
CC(=O)N1CCc2cc(S(=O)(=O)NC(CC(C)C)C(=O)Nc3ccc4c(c3)OCCO4)ccc21 (stereo not given)	0.5
Cc1ccc2cc(CN(C(=O)c3ccco3)c3ccccc3C)c(=O)[nH]c2c1	70.0*	HIV RNase H inh-2=38.6
Cc1nc(SC2C=CS(=O)(=O)C2)n[nH]1 (stereo not given)	-1.0
CCOC(=O)CN(C(=O)CSc1nnc(COc2ccc(OC)cc2)n1C)c1ccccc1	-15.2
CCn1c(SCC(=O)n2c(C)c(C)c3ccccc32)nnc1-c1ccco1	2.7
COc1[nH]c(/N=C/c2ccccc2)c(C#N)c1C#N	53.2*	HIV RNase H inh-2=4.8
N#Cc1c(N)sc2c1CCCCCC2	-43.4
COc1ccc(-n2c(SCC(=O)N3CCCC3)nc3c([nH]c4ccccc43)c2=O)cc1	87.2*	HIV RNase H inh-2=87.8*
Cc1cc(C(=O)Nc2sc3c(c2C#N)CCC(C)C3)no1 (stereo not given)	1.9
CCSc1nc(-c2ccc(OC)cc2)n(-c2nc3ccccc3s2)n1	10.5
